Experimental data: PubChem BioAssay (NCI)
Compounds without any hit were thinned out: in the full panel of roughly 83,000, 20% have a hit.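 Testing used 96-well plates and a 48-hour single-concentration exposure. Example: -40 means 40% of the starting cells died.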 Values without a mark were called inactive. Activity calls are given as the source filed them. Rule for the calls: active = growth percent below 10; inactive = the rest.

What was measured:
Assay in all cases: NCI-60 one-dose screen, 48 h (100 = growth as untreated, 0 = no growth, -100 = all killed)
Conditions in all cases: 10 µM unless noted
HCT-15 colon = system: HCT-15 colon
HT29 colon = system: HT29 colon
SNB-75 CNS = system: SNB-75 CNS
SNB-19 CNS = system: SNB-19 CNS
U251 CNS = system: U251 CNS
PC-3 prostate = system: PC-3 prostate
SK-MEL-5 melanoma = system: SK-MEL-5 melanoma
UACC-62 melanoma = system: UACC-62 melanoma
LOX IMVI melanoma = system: LOX IMVI melanoma
SK-MEL-28 melanoma = system: SK-MEL-28 melanoma
SK-MEL-2 melanoma = system: SK-MEL-2 melanoma
EKVX NSCLC = system: EKVX NSCLC
SN12C renal = system: SN12C renal
UO-31 renal = system: UO-31 renal
TK-10 renal = system: TK-10 renal
ACHN renal = system: ACHN renal
CAKI-1 renal = system: CAKI-1 renal
A498 renal = system: A498 renal
CCRF-CEM leukemia = system: CCRF-CEM leukemia
MOLT-4 leukemia = system: MOLT-4 leukemia

Row | Structure (SMILES) | growth (HCT-15 colon) | growth (HT29 colon) | growth (SNB-75 CNS) | growth (SNB-19 CNS) | growth (U251 CNS) | growth (PC-3 prostate) | growth (SK-MEL-5 melanoma) | growth (UACC-62 melanoma) | growth (LOX IMVI melanoma) | growth (SK-MEL-28 melanoma) | growth (SK-MEL-2 melanoma) | growth (EKVX NSCLC) | growth (SN12C renal) | growth (UO-31 renal) | growth (TK-10 renal) | growth (ACHN renal) | growth (CAKI-1 renal) | growth (A498 renal) | growth (CCRF-CEM leukemia) | growth (MOLT-4 leukemia)
1 | O=[N+]([O-])c1ccccc1Sc1ccccc1[N+](=O)[O-] | 99.1% | 92% | 80.8% | 106% | 90.6% | 87.5% | 97.3% | 100% | 91.8% | 109% | 97.2% | 91.2% | 99.3% | 75.5% | 85.2% | 102% | -54.5% (active) | 81.2% | 107% | 94.8%
2 | CS(=O)(=O)Nc1cc(-c2ccc3ncnc(Nc4ccc5c(cnn5Cc5ccncc5)c4)c3c2)cnc1Cl | 92.3% | 64.8% | 8.94% (active) | 60% | 52.7% | 57.7% | 52.5% | 32.5% | 22% | 32.5% | -0.132% (active) | 75.9% | 54.7% | 57.5% | 39.1% | 89.9% | 40.7% | 2.83% (active) | 33.1% | 57.1%
3 | CCOC(=O)c1ccc[nH]1 | 93.9% | 106% | 84.2% | 99.4% | 96.6% | 91.8% | 98.4% | 103% | 94.1% | 115% | 99.3% | 97.1% | 105% | 91.8% | 98.3% | 90.4% | 74.3% | 101% | 92.1% | 102%
4 | Cc1nc2sc(C(=O)Nc3cccc(Cl)c3C)c(N)c2cc1C(=O)/C=C/c1ccccc1 | -66.4% (active) | -58.6% (active) | 12.6% | -41.8% (active) | -73.6% (active) | 0.225% (active) | -10.8% (active) | 2.03% (active) | -75.8% (active) | 27.3% | 33.8% | 43.9% | -55.6% (active) | -60.1% (active) | -12.9% (active) | 3.93% (active) | -62.1% (active) | -6.27% (active) | 8.78% (active) | 16.8%
5 | O=C(NC1CCC(Br)CC1)C1CCCC(S(=O)(=O)NC2CCCCC2)C1 (stereo not given) | 18.8% [25 µM] | 28.7% [25 µM] | 27.4% [25 µM] | 26.8% [25 µM] | 18.5% [25 µM] | 4.26% [25 µM] (active) | -68% [25 µM] (active) | 9.41% [25 µM] (active) | 15.8% [25 µM] | 24.7% [25 µM] | 17.9% [25 µM] | -19.3% [25 µM] (active) | 22.2% [25 µM] | 8.5% [25 µM] (active) | 18.4% [25 µM] | 15.9% [25 µM] | 13.5% [25 µM] | -5.7% [25 µM] (active) | 18.3% [25 µM] | 7.81% [25 µM] (active)
6 | COc1ccc(C/C(C)=C(\c2ccc(Cl)cc2)c2ccc(OCCCN(C)C)cc2)cc1 | 27.3% | 13.6% | 72.4% | 86.7% | 46.4% | 68.7% | 78.3% | 94.5% | 73.1% | 80.8% | 111% | 94.1% | 78.8% | 62.4% | 86.7% | 90% | 87.3% | 114% | 56.9% | 40.9%
7 | CCn1cc(C(=O)N/N=C/c2ccccc2)c(=O)c2cc(F)c(N3CCNC(C)C3)c(F)c21 (stereo not given) | -86.5% (active) | -92% (active) | 92.8% | 18.9% | -92.3% (active) | 48.9% | 11.9% | -27.9% (active) | -87.3% (active) | -78.8% (active) | 93.4% | 34.3% | 61.7% | 47.5% | 82.7% | 56.8% | 45.8% | 99.6% | -52.1% (active) | -24.5% (active)
8 | O=C(NN1C(=O)CSC1c1cccc([N+](=O)[O-])c1)c1ccc(NC(=O)c2ccccn2)cc1 (stereo not given) | 92.3% | 105% | 98.9% | 97.8% | 106% | 107% | 102% | 96% | 94.9% | 99.3% | 102% | 97.7% | 96.9% | 94.5% | 97% | 103% | 98.7% | 97.5% | 110% | 69.7%
9 | CCCCC#Cc1c(I)n(C2OC(CO[Si](C)(C)C(C)(C)C)C3OC(C)(C)OC32)c(=O)n(C(=O)c2ccccc2)c1=O (stereo not given) | 8.46% (active) | 0.292% (active) | 93.3% | 72.3% | -33.2% (active) | 43% | 78.7% | 55.1% | -65.2% (active) | -42.9% (active) | 43% | 74.8% | 57.8% | -49.4% (active) | -11.4% (active) | 50.6% | 26.9% | 87.9% | -7.06% (active) | 1.98% (active)
10 | O=C(Nc1ncc(Cc2ccccc2)s1)c1sc2ccccc2c1Cl | 26.5% | 12.3% | -1.11% (active) | 52.6% | 21.4% | 27% | 3.74% (active) | 12.1% | 46.9% | 59.4% | 20.8% | 30.2% | 39.5% | 39% | 38.8% | 39.8% | 29.5% | 15.1% | 18.8% | 31.4%
11 | CCN(CC)CCOc1ccc(C(=O)/C=C\c2ccc(Cl)cc2Cl)cc1 | 2.05% (active) | -19.6% (active) | 82.9% | 56.7% | 24.9% | 23.3% | 6.5% (active) | -34.5% (active) | -77.3% (active) | 32.5% | 81% | 63.5% | 43.4% | 25% | 75.9% | 52.7% | 55% | 70% | 7.28% (active) | -13.1% (active)
12 | CNCC[C@H](Oc1cccc2ccccc12)c1cccs1 | 101% | 71.8% | 61.5% | 97.8% | 85.3% | 68.9% | 93% | 91.3% | 74.1% | 91.5% | 104% | 78.9% | 79.1% | 63.7% | 90% | 96.9% | 88.4% | 111% | 91.9% | 50.4%
13 | CCOC(=O)C1=C(c2ccccc2)N=C2N(c3ccccc3)N=C(C(C)=O)N2C1c1ccc(F)cc1 (stereo not given) | 90.8% | 109% | 89.4% | 95.4% | 103% | 89.4% | 97.6% | 89.5% | 102% | 105% | 112% | 97% | 94.3% | 84.3% | 104% | 96.7% | 91.8% | 70.4% | 95.9% | 101%
14 | O=C(/C=C/C12c3ccccc3C(c3ccccc31)C1C(=O)NC(=O)C12)c1ccco1 (stereo not given) | 21.7% | 13.1% | -2.52% (active) | 30.9% | 15.9% | 31.9% | 46% | 30.8% | 16.1% | 44.3% | 7.24% (active) | 55.6% | 22.6% | 42% | 33.6% | 45.6% | 48.1% | 61.7% | -5.48% (active) | 6.25% (active)
15 | N#Cc1nn(-c2cc(=O)[nH]c3ccc(Br)cc23)c(N)c1C#N | 99.3% | 94.8% | 87.3% | 105% | 106% | -86.9% (active) | 101% | 86.6% | 102% | 101% | 103% | 87.5% | 87.3% | 65.7% | 110% | 91% | 90.5% | 105% | -32% (active) | -16.1% (active)
